# Screens as filed in PubChem.
# Shown are actives, neighbours in structure and some others; about 21% of the full set was active somewhere.
# Pf growth 96h: Primary qHTS for delayed death inhibitors of the malarial parasite plastid, 96 hour incubation; P. falciparum luciferase reporter growth, 96 h; Potency, µM (highest dose often 28.7 µM), inactives show top-dose activity change, negative = inhibition, usual class: inhibitors; 320,000 compounds, 6.9% hits; note: potency is the fitted concentration of half-maximal effect; % is set by controls: 0 for no effect and ±100 for the full control effect
#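 Infected RBCs, 2% Hct / 0.05% parasitemia final; luciferase-reporter P. falciparum; cpd 96 h, 37 C, 5% CO2; luciferase detection reagent; luminescence.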
# HCV inh: qHTS Assay for Inhibitors of Hepatitis C Virus (HCV). Huh7.5.1 HCVcc-Cre infection, luciferase reporter, 44 h. Potency, µM (titrated, usually from 41.8 µM), inactives show top-dose activity change, negative = inhibition, most hits filed as inhibitors. 340,000 compounds, 3.4% hits; note: potency is the fitted concentration of half-maximal effect; % is set by controls: 0 for no effect and ±100 for the full control effect
#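 Compounds are dispensed onto cells plated 4 h earlier at 1,000 per well, with HCVcc-Cre virus (about 0.5 moi) added next. Following 44 h of culture, luminescent signal is measured for 15 sec after 15 min with substrate at room temperature.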
# Pf growth 48h: Primary qHTS for delayed death inhibitors of the malarial parasite plastid, 48 hour incubation | P. falciparum luciferase growth in erythrocytes, 48 h | Potency, µM (highest dose often 28.7 µM), without a hit: top-dose activity change, negative = inhibition, actives largely listed as inhibitors | 310,000 compounds, 5.9% hits | AID 504832, 2011; note: potency is the fitted concentration of half-maximal effect; % is set by controls: 0 for no effect and ±100 for the full control effect
#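 Here the parasites carry a stable luciferase gene and grow inside erythrocytes in Albumax-based RPMI medium with compound for one erythrocytic cycle. Activity is scored as loss of luminescent signal.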
# CHX counter-1: Cycloheximide Counterscreen for Small Molecule Inhibitors of Shiga Toxin; 300,000 compounds, 12% hits; max response, %; AID 2314, 2010; cell reporter, cycloheximide protein synthesis inhibition counterscreen; in the data active = max response mostly above about 13%, no sharp cut-off; inactive = mostly below about 14%; note: read at 38.3 µM for the half of the compounds with a filed dose; 0% is about no effect
# Shiga toxin inh: A qHTS for Small Molecule Inhibitors of Shiga Toxin; AID 2315, 2010; inhibition, % at 38.7 µM; 290,000 compounds, 9.2% hits; Vero cells, Shiga toxin protein synthesis inhibition reporter; in the data active = inhibition mostly above about 28%, no sharp cut-off; inactive = mostly below about 43%; note: 0% is about no effect
# HCMV antiviral: qHTS Assay for inhibitors of the human cytomegalovirus (HCMV); HFF cells, HCMV-luciferase reporter, 72 h; hits give low values; activity change, negative = inhibition, % at 57.5 µM; 410,000 compounds, 4.5% hits; in the data active = activity change below about -60%; inconclusive = no clear call, values can overlap the other calls; inactive = above about -39%; note: % is set by controls: 0 for no effect and ±100 for the full control effect
#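 Screen run at 2 compound doses on HFFs infected with reporter HCMV, MOI 1 PFU/cell. Luciferase activity from cell lysates at 72 h post infection gave inhibition relative to buffer-only and Salinomycin wells.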
# CHX counter-2: Cycloheximide Counterscreen for Small Molecule Inhibitors of Shiga Toxin (Confirmatory) | shares compounds with Shiga toxin inh | Cycloheximide counterscreen, protein synthesis reporter, Shiga toxin assay | Potency, µM (titrated, usually from 38.3 µM), inactives show top-dose activity (activation), actives largely listed as activators | 510 compounds, 3% hits | AID 2318, 2010; calls by dose curve; note: potency is the fitted concentration of half-maximal effect; 0% is about no effect
# * = called active by the depositor; ? = inconclusive; . = not tested or not shown; [ ] = dose if it differs, or a comment. Unless noted, calls come from the whole dose curve; as a rule, active = well fitted inhibition curve with a large enough effect; inconclusive = small, poorly fitted or top-dose-only effect, or another doubt; inactive = no such curve, though single readings can be large or run the other way.
SMILES,Pf growth 96h,HCV inh,Pf growth 48h,CHX counter-1,Shiga toxin inh,HCMV antiviral,CHX counter-2
Cc1ccc(NC(=O)CN2C(=O)C3(SCC(=O)N3c3ccc(F)c(F)c3)c3ccccc32)c(C)c1 (stereo not given),.,.,.,.,.,-31.5,.
O=C(Nc1ccc(/C=C/c2nc3ccccc3o2)cc1)c1ccc(F)cc1,?,?,?,9.3,36.7*,4.3,2.25µM*
O=C(O)c1ccccc1C(=O)Nc1ccc(-n2nccc2C(F)(F)F)cc1,6.8%,6.8%,12.1%,8.9,30.8*,8.1,-3.8%
O=C(Nc1ccc(Cl)cc1)c1ccncc1,36.4%,-4.1%,47.2%,19.6,52.2*,40.8,?
Cc1cc(C)n(-c2nc3c(c(=O)[nH]c(=O)n3C)n2Cc2cccc(Br)c2)n1,3.3%[5.75 µM],-2.6%,?,4.0,84.2*,48.1,-3.1%
O=C(CSc1nc2ccccc2o1)N/N=C/c1ccc(C(=O)O)cc1,56.1%,4.6%,58.4%,5.9,19.8,-16.2,.
c1ccc(OCCCn2ccnc2)cc1,227.7%,20.3%,8.6%,3.9,41.7*,1.5,-0.2%
O=c1oc(=S)oc2c1[C@H](c1ccc(Cl)cc1)O[C@H](C1CC1)C2,.,.,.,.,.,-16.5,.
CCOC(=O)c1ccc(NC(=O)CC2C(=O)N(c3ccc(F)cc3)C(=O)N2Cc2cccnc2)cc1 (stereo not given),.,.,.,.,.,-31.8,.
Cc1cccc(C)c1OCC(=O)Nc1c(C(=O)c2ccc(Br)cc2)oc2ccccc12,.,.,.,.,.,-9.6,.
O=C(N/N=C/c1ccccc1C(=O)O)c1ccccc1Br,0.0%,19.9%,20.9%,7.3,38.5,0.1,.
COc1ccc(OCc2cccc(C(=O)O)c2)cc1,?,4.0%,3.6%,8.9,52.1*,-18.3,0.0318µM*
CCN(CC)c1ccc(N)cc1S(=O)(=O)Nc1ccccc1OC,11.2%,-13.1%,-5.5%,-1.8,13.9,?,.
CCOc1ccc(S(=O)(=O)Nc2ccc3c(c2)n(C)c(=O)n3C)cc1,22.6%,?,-18.3%,-3.1,91.7*,-29.5,-1.1%
CCN(CC(=O)Nc1cccc(C(C)=O)c1)S(=O)(=O)c1ccc(OC)cc1,.,-5.0%,4.3%,-4.1,-4.8,-26.4,.
COc1ccc(N2CCN(c3oc(COc4ccccc4Cl)nc3C#N)CC2)cc1,?,?,?,15.9,35.5*,-13.0,?
Cc1ccc(OCC(=O)NNC(=O)CCC(=O)Nc2ccc(C)cc2C)cc1,12.7%,?,30.0%,-1.7,35.4*,-39.6,-0.8%
COc1cccc(CNC(=O)c2ccc(C)c(NC3=NC4CS(=O)(=O)CC4S3)c2)c1 (stereo not given),0.9%,13.5%,-12.0%,-1.2,11.1*,15.7,2.9%
COc1ccccc1NC(=O)CSc1nnc(CC(=O)Nc2ccccc2F)n1C,2.4%,21.9%,5.8%,10.7,55.8*,7.6,-1.8%
COc1ccc(NC2=CC(c3ccccc3)N(c3ccc(OC)cc3)C2=O)cc1 (stereo not given),5.5%,?,-6.9%,5.1,64.7*,-35.7,-1.5%
NS(=O)(=O)c1cc(C(=O)NCC2CCCCC2)ccc1Cl,?,1.4%,?,-3.2,56.0*,6.2,1.6%
Cc1ccc(C(=O)N2CCOCC2)cc1Cl,-18.4%,-14.3%,22.4%,-2.7,16.4,6.3,.
COc1cccc(C(=O)N(Cc2ccco2)c2c(N)n(Cc3ccccc3)c(=O)[nH]c2=O)c1,?,3.4%,-27.9%,.,.,0.0,.
Cc1ccc(NC(=O)c2cccc(N3C(=O)C4C5C=CC(C5)C4C3=O)c2)cc1C (stereo not given),11.7µM*,-25.2%,-20.8%,6.4,17.5*,?,3.0%
Cc1ccc(N/C(C(Cl)=C(Cl)Cl)=C(/Cl)[N+](=O)[O-])c(C)c1,?,?,?,9.1,23.4*,-19.1,-2.3%
